Experimental data: PubChem BioAssay (Tox21)
Records with an inconclusive call do not appear. Where a call stands in place of a potency, no number is given. The source holds several records for some structures; these can differ, active in one and inactive in another. The source made the active and inactive calls. Unless noted, calls follow the shape of the dose curve; as a rule, active = well fitted curve in the direction sought with a large enough effect in the repeat runs; inconclusive = weak or mixed curves; inactive = flat fitted curve, though single readings scatter. Residues, ends and D or L forms follow the SMILES beside them.

Legend:
[1] = qHTS assay to test for compound auto fluorescence at 535 nm (green) in HEK293 cells (AID 720680)
[2] = qHTS assay to test for compound auto fluorescence at 460 nm (blue) in HEK293 cell free culture (AID 720681)
Method in brief: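 Test compounds were pinned into cell-free culture medium (DMEM with 10% FBS) and fluorescence was read directly at Ex/Em 405/460 nm. Signals were expressed as fluorescence equivalents of triamterene, with DMSO vehicle as control.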

[3] = qHTS assay to test for compound auto fluorescence at 535 nm (green) in HEK293 cell free culture (AID 720682)
Method in brief: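 Cell-free medium (DMEM, 10% FBS) receives compound or DMSO by pintool. Plate read directly at Ex 485/Em 535 nm. Signal converted to fluorescein equivalency.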

[4] = qHTS assay to test for compound auto fluorescence at 590 nm (red) in HEK293 cell free culture (AID 720683)
Method in brief: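 Tox21 10K library compounds were pinned into cell-free DMEM with 10% FBS and fluorescence was read at excitation 540 nm. Activity is expressed as Rose Bengal sodium equivalency.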

[5] = qHTS assay to test for compound auto fluorescence at 590 nm (red) in HepG2 cell free culture (AID 720684)
Method in brief: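 Red fluorescence (540 nm excitation, 590 nm emission) was measured after compound transfer into cell-free MEM supplemented with 10% FBS. Values are equivalencies against Rose Bengal sodium.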

[6] = qHTS assay to test for compound auto fluorescence at 460 nm (blue) in HepG2 cell free culture (AID 720685)
Method in brief: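 Compound (23 nL) or DMSO pinned into cell-free MEM with 10% FBS; blue fluorescence read at 405/460 nm excitation/emission, expressed as auto-fluorescence equivalency to triamterene.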

[7] = qHTS assay to test for compound auto fluorescence at 535 nm (green) in HepG2 cell free culture (AID 720686)
[8] = qHTS assay to test for compound auto fluorescence at 460 nm (blue) in HepG2 cells (AID 720687)
Method in brief: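 Cells (2,000/well in MEM with 10% FBS) attached overnight at 37 C, then were exposed to compound or DMSO for 1 hr at 37 C, 5% CO2. Fluorescence read at Ex/Em 405/460 nm, expressed as triamterene-equivalent signal.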

[9] = target: Glucocorticoid receptor (Homo sapiens) (UniProt P04150); assay: qHTS assay to identify small molecule agonists of the glucocorticoid receptor (GR) signaling pathway (AID 720691; active = well fitted activation curve with a large enough effect in the signal ratio in the repeat runs, not every such curve was filed as active; the % refers to the signal ratio; also: potency is read from the fitted curve at half-maximal effect)
Glucocorticoid receptor (Homo sapiens), sequence (P04150 whole entry, looked up): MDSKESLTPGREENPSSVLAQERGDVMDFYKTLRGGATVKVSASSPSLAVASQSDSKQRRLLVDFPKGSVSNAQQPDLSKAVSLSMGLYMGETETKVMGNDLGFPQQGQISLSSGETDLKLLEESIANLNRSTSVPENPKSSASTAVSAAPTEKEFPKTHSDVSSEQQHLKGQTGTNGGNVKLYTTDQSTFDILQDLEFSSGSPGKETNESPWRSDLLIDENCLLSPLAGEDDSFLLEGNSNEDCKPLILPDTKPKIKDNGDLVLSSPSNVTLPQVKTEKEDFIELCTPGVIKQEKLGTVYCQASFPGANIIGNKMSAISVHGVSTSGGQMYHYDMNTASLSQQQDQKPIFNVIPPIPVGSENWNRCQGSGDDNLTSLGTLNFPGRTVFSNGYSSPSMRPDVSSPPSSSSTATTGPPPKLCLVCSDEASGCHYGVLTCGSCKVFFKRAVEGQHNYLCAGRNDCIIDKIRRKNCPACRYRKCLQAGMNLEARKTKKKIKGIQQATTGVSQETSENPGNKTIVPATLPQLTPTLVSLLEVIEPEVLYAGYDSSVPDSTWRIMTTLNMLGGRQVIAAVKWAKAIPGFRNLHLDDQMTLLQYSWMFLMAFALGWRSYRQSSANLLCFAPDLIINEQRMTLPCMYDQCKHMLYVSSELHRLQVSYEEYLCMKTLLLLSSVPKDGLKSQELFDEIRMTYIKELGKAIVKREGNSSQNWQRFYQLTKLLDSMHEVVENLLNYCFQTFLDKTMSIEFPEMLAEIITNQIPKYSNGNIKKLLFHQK
Method in brief: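 GR-bla HeLa cells (beta-lactamase reporter under glucocorticoid response element) were plated 4 h at 37 C/5% CO2, given compounds in DMSO, and incubated 18 h at 37 C. LiveBLAzer B/G FRET substrate was added for 2 h at room temperature, then fluorescence intensity read.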

[10] = target: Glucocorticoid receptor (Homo sapiens) (UniProt P04150); assay: qHTS assay to identify small molecule antagonists of the glucocorticoid receptor (GR) signaling pathway (AID 720692; active = well fitted inhibition curve with a large enough effect in the signal ratio in the repeat runs, not every such curve was filed as active; the % refers to the signal ratio)
Method in brief: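 GR-bla HeLa cells (beta-lactamase reporter under glucocorticoid response element) were pre-plated 4 h at 37 C, treated with compounds plus 5 nM dexamethasone (final) for 18 h, then read by LiveBLAzer B/G FRET fluorescence after 2 h.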

Structure (SMILES)	outcome [1]	outcome [2]	outcome [3]	outcome [4]	outcome [5]	outcome [6]	outcome [7]	outcome [8]	Potency [9]	outcome [10]
Nc1ccc(S(=O)(=O)Nc2nccs2)cc1	inactive	inactive	inactive	inactive	inactive	inactive	inactive	inactive	inactive	inactive
Cc1ccc(C)c(OCCCC(C)(C)C(=O)O)c1	inactive	inactive	inactive	inactive	inactive	inactive	inactive	inactive		
Nc1ccn([C@H]2CC[C@@H](CO)O2)c(=O)n1	inactive	inactive	inactive	inactive	inactive	inactive	inactive	inactive		
C/C=C/c1ccc(OC)cc1	inactive	inactive	inactive	inactive	inactive	inactive	inactive	inactive		
NC(N)=O	inactive	inactive	inactive	inactive	inactive	inactive	inactive	inactive		
Cc1ccccc1C(OCCN(C)C)c1ccccc1 (centres undefined)	inactive	inactive	inactive	inactive	inactive	inactive	inactive	inactive	inactive	
Nc1ccc(C(=O)O)cc1	inactive	inactive	inactive	inactive	inactive	inactive	inactive	inactive	inactive	inactive
O=NO	inactive	inactive	inactive	inactive	inactive	inactive	inactive	inactive		
CNC[C@H](O)c1cccc(O)c1	inactive	inactive	inactive	inactive	inactive	inactive	inactive	inactive		
CC(C)[C@@H]1CC[C@@H](C)C[C@H]1O	inactive	inactive	inactive	inactive	inactive	inactive	inactive	inactive		
O=C(O)CCC(=O)O	inactive	inactive	inactive	inactive	inactive	inactive	inactive	inactive		
COC(=O)[C@H](Cc1ccccc1)NC(=O)[C@@H](N)CC(=O)O (H-Asp-Phe-OMe)	inactive	inactive	inactive	inactive	inactive	inactive	inactive	inactive	inactive	inactive
O=C1NC(=O)c2ccccc21	inactive	inactive	inactive	inactive	inactive	inactive	inactive	inactive		
CCCCOC(=O)CC(CC(=O)OCCCC)(OC(C)=O)C(=O)OCCCC	inactive	inactive	inactive	inactive	inactive	inactive	inactive	inactive	inactive	inactive
N=C(N)c1ccc(OCCCCCOc2ccc(C(=N)N)cc2)cc1	inactive	inactive	inactive	inactive	inactive	inactive	inactive	inactive	inactive	
CCCC(O)C(CC)CO (centres undefined)	inactive	inactive	inactive	inactive	inactive	inactive	inactive	inactive		
Cc1cn([C@H]2C[C@H](N=[N+]=[N-])[C@@H](CO)O2)c(=O)[nH]c1=O	inactive	inactive	inactive	inactive	inactive	inactive	inactive	inactive	inactive	inactive
O=C(O)c1cccc([N+](=O)[O-])c1	inactive	inactive	inactive	inactive	inactive	inactive	inactive	inactive	inactive	inactive
C1N2CN3CN1CN(C2)C3	inactive	inactive	inactive	inactive	inactive	inactive	inactive	inactive		
O=C(O)c1cccnc1	inactive	inactive	inactive	inactive	inactive	inactive	inactive	inactive		
Cc1noc(NS(=O)(=O)c2ccc(N)cc2)c1C	inactive	inactive	inactive	inactive	inactive	inactive	inactive	inactive		
O=C(O)CCCCCCCC(=O)O	inactive	inactive	inactive	inactive	inactive	inactive	inactive	inactive		
OCCc1ccccc1	inactive	inactive	inactive	inactive	inactive	inactive	inactive	inactive		
O=c1ccc2ccccc2o1	inactive	inactive	inactive	inactive	inactive	inactive	inactive	inactive		

Structure (SMILES)	outcome [1]	outcome [2]	outcome [3]	outcome [4]	outcome [5]	outcome [6]	outcome [7]	outcome [8]	Potency [9]	outcome [10]
CCOc1ccc(NC(=O)CC(C)O)cc1 (centres undefined)	inactive	inactive	inactive	inactive	inactive	inactive	inactive	inactive		
CC(C)(Oc1ccc(C2CC2(Cl)Cl)cc1)C(=O)O (centres undefined)	inactive	inactive	inactive	inactive	inactive	inactive	inactive	inactive	inactive	inactive
Nc1ccc(S(=O)(=O)c2ccc(N)cc2)cc1	inactive	inactive	inactive	inactive	inactive	inactive	inactive	inactive		
C[C@]12C=CC(=O)C=C1CC[C@@H]1[C@@H]2[C@@H](O)C[C@@]2(C)[C@H]1CC[C@]2(O)C(=O)CO	inactive	inactive	inactive	inactive	inactive	inactive	inactive	inactive		
Cc1cc(=O)n(-c2ccccc2)n1C	inactive	inactive	inactive	inactive	inactive	inactive	inactive	inactive		
CC(O)C(=O)O (centres undefined)	inactive	inactive	inactive	inactive	inactive	inactive	inactive	inactive		
Cn1cc[nH]c1=S	inactive	inactive	inactive	inactive	inactive	inactive	inactive	inactive		
Oc1ccc(/C=C/c2cc(O)cc(O)c2)cc1	inactive	inactive	inactive	inactive	inactive	inactive	inactive	inactive		
O=C(O)c1[nH]n(-c2ccc(S(=O)(=O)O)cc2)c(=O)c1N=Nc1ccc(S(=O)(=O)O)cc1	inactive	inactive	inactive	inactive	inactive	inactive	inactive	inactive		
Cn1c(=O)c2[nH]cnc2n(C)c1=O	inactive	inactive	inactive	inactive	inactive	inactive	inactive	inactive		
O=S(=O)(O)NC1CCCCC1	inactive	inactive	inactive	inactive	inactive	inactive	inactive	inactive		
NS(=O)(=O)c1cc(C(=O)O)c(NCc2ccco2)cc1Cl	inactive	inactive	inactive	inactive	inactive	inactive	inactive	inactive		
CCCC(CCC)C(=O)O	inactive	inactive	inactive	inactive	inactive	inactive	inactive	inactive	inactive	inactive
NC(=O)c1cnccn1	inactive	inactive	inactive	inactive	inactive	inactive	inactive	inactive	inactive	inactive
NC(=O)c1ccccc1O	inactive	inactive	inactive	inactive	inactive	inactive	inactive	inactive	inactive	inactive
CCCCC1C(=O)N(c2ccccc2)N(c2ccccc2)C1=O	inactive	inactive	inactive	inactive	inactive	inactive	inactive	inactive	inactive	inactive
CC(=O)OCC(COC(C)=O)OC(C)=O	inactive	inactive	inactive	inactive	inactive	inactive	inactive	inactive	inactive	inactive
CC(=O)NS(=O)(=O)c1ccc(N)cc1	inactive	inactive	inactive	inactive	inactive	inactive	inactive	inactive	inactive	inactive
NC(=O)NC1NC(=O)NC1=O (centres undefined)	inactive	inactive	inactive	inactive	inactive	inactive	inactive	inactive	inactive	inactive
CC(O)CN(CCN(CC(C)O)CC(C)O)CC(C)O (centres undefined)	inactive	inactive	inactive	inactive	inactive	inactive	inactive	inactive	inactive	inactive
O=C(O)c1cc(N=Nc2ccc(S(=O)(=O)Nc3ccccn3)cc2)ccc1O	inactive	inactive	inactive	inactive	inactive	inactive	inactive	inactive	inactive	inactive
CCCCCCCCCCCCCCCC(=O)O	inactive	inactive	inactive	inactive	inactive	inactive	inactive	inactive	inactive	inactive
O=C(c1ccccc1)c1ccccc1	inactive	inactive	inactive	inactive	inactive	inactive	inactive	inactive	inactive	inactive
CCCN(CCC)S(=O)(=O)c1ccc(C(=O)O)cc1	inactive	inactive	inactive	inactive	inactive	inactive	inactive	inactive	inactive	inactive

Structure (SMILES)	outcome [1]	outcome [2]	outcome [3]	outcome [4]	outcome [5]	outcome [6]	outcome [7]	outcome [8]	Potency [9]	outcome [10]
NNC(=O)c1ccncc1	inactive	inactive	inactive	inactive	inactive	inactive	inactive	inactive	inactive	inactive
O=c1cc[nH]c(=S)[nH]1	inactive	inactive	inactive	inactive	inactive	inactive	inactive	inactive	inactive	inactive
O=C(O)CS	inactive	inactive	inactive	inactive	inactive	inactive	inactive	inactive	inactive	inactive
CCCNC(=O)NS(=O)(=O)c1ccc(Cl)cc1	inactive	inactive	inactive	inactive	inactive	inactive	inactive	inactive	inactive	inactive
c1ccc2[nH]ccc2c1	inactive	inactive	inactive	inactive	inactive	inactive	inactive	inactive	inactive	inactive
CCC1(c2ccccc2)C(=O)NCNC1=O	inactive	inactive	inactive	inactive	inactive	inactive	inactive	inactive	inactive	inactive
CC(=O)Nc1nnc(S(N)(=O)=O)s1	inactive	inactive	inactive	inactive	inactive	inactive	inactive	inactive	inactive	inactive
COc1c2occc2cc2ccc(=O)oc12	inactive	inactive	inactive	inactive	inactive	inactive	inactive	inactive	inactive	inactive
Nc1ccc(O)c(C(=O)O)c1	inactive	inactive	inactive	inactive	inactive	inactive	inactive	inactive	inactive	inactive
O=C(O)C(=O)O	inactive	inactive	inactive	inactive	inactive	inactive	inactive	inactive	inactive	inactive
Cc1ccc(O)cc1	inactive	inactive	inactive	inactive	inactive	inactive	inactive	inactive	inactive	inactive
O=C(c1ccccc1)C(O)c1ccccc1 (centres undefined)	inactive	inactive	inactive	inactive	inactive	inactive	inactive	inactive	inactive	inactive
O=C1CN(/N=C/c2ccc([N+](=O)[O-])o2)C(=O)N1	inactive	inactive	inactive	inactive	inactive	inactive	inactive	inactive	inactive	inactive
NC(N)=NC(=O)c1nc(Cl)c(N)nc1N	inactive	inactive	inactive	inactive	inactive	inactive	inactive	inactive	inactive	inactive
OC(Cn1cncn1)(Cn1cncn1)c1ccc(F)cc1F	inactive	inactive	inactive	inactive	inactive	inactive	inactive	inactive	inactive	inactive
COc1ccc2[nH]cc(CCNC(C)=O)c2c1	inactive	inactive	inactive	inactive	inactive	inactive	inactive	inactive	inactive	inactive
O=C(O)CCCCC(=O)O	inactive	inactive	inactive	inactive	inactive	inactive	inactive	inactive	inactive	inactive
CCCCC(CC)COC(=O)/C=C/c1ccc(OC)cc1 (centres undefined)	inactive	inactive	inactive	inactive	inactive	inactive	inactive	inactive	inactive	inactive
Cc1cc(=O)[nH]c(=S)[nH]1	inactive	inactive	inactive	inactive	inactive	inactive	inactive	inactive	23.9 µM (active) and inactive	inactive
Cc1ccc(S(=O)(=O)NC(=O)NN2CCCCCC2)cc1	inactive	inactive	inactive	inactive	inactive	inactive	inactive	inactive	inactive	inactive
CC1(C)[C@@H]2CC[C@@]1(C)C(=O)C2	inactive	inactive	inactive	inactive	inactive	inactive	inactive	inactive	inactive	inactive
CC(O)CO (centres undefined)	inactive	inactive	inactive	inactive	inactive	inactive	inactive	inactive	inactive	inactive
O=C(C1CCCCC1)N1CC(=O)N2CCc3ccccc3C2C1 (centres undefined)	inactive	inactive	inactive	inactive	inactive	inactive	inactive	inactive	inactive	inactive
O=S(=O)(O)c1ccc2cc(O)ccc2c1	inactive	inactive	inactive	inactive	inactive	inactive	inactive	inactive	inactive	inactive
